# Compounds with a hit are over-represented: about 1.6% of the library has one in this group of screens.
# GRK2 aptamer HTS – inhibitors of human GRK2 displacing RNA aptamer | bead flow cytometry, FAM-aptamer displacement from GRK2 | 330,000 tested, 0.59% active | inhibition of aptamer binding, % at 10 µM;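 active = inhibition of aptamer binding above 40%, roughly 3 SD of noise, on plates passing a quality check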;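 also: median bead fluorescence of bound FAM aptamer so fluorescent compounds give negative values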
# Target sequence (P25098 whole entry, looked up): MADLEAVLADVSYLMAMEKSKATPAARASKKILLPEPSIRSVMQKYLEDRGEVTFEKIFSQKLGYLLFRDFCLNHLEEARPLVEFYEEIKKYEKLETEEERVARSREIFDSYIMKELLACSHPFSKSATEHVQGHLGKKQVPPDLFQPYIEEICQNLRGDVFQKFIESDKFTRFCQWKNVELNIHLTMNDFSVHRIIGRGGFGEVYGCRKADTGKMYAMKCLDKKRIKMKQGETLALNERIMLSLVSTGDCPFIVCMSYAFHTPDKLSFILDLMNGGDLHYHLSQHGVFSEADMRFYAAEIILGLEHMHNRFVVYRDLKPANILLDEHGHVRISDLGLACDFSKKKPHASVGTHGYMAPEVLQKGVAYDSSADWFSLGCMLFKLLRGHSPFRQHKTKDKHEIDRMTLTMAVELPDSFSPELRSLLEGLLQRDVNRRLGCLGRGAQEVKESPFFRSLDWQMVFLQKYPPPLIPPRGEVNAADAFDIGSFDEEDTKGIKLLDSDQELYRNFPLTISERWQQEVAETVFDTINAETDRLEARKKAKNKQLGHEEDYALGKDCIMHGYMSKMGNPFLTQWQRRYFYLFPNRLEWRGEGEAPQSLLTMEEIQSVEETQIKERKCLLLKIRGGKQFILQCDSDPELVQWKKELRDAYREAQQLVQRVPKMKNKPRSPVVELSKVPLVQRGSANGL
# GASC-1 inh – human JMJD2C demethylase inhibition; Q9H3R0; GST-JMJD2C(1-420) H3K9me3 demethylation, DELFIA europium; inhibition, % at 2.35 µM; 330,000 tested, 0.069% active;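 active = more than half of a compound's replicate wells show inhibition beyond 50%, single wells judged on their own value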;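 also: signal counts dimethyl H3K9 product captured on neutravidin plate; 0% = median of DMSO wells and 100% = 0.3 times that DMSO median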
# Pemphigus Ab inh – blocks pemphigus antibody binding to human desmoglein-3. DSG3-coupled beads, scFv-anti-DSG3-GFP binding, flow cytometry; active compounds read low. binding (percent of control), % at 10 µM. 310,000 tested, 0.48% active;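 active = binding more than 3 SD below its plate's average and above zero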;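 also: hits lower antibody fragment binding to DSG3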
# VLA-4 inh – inhibition in a human VLA-4 binding assay; P13612; VLA-4 expressing cells, ligand binding flow cytometry; inhibition, % (about 7 µM as worked out from the volumes in the protocol); 330,000 tested, 0.2% active; AID 2557; in the data active = inhibition above about 50%
# PREPL inh – inhibitors of human prolyl oligopeptidase-like enzyme PREPL; 320,000 tested, 0.68% active; recombinant PREPL, fluorescence polarization activity-based probe; inhibition, % at 5.96 µM;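 also: 0% = enzyme with DMSO and 100% = wells lacking enzyme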
# PREPL confirm – confirmation of human PREPL enzyme inhibitors; recombinant PREPL, fluorescence polarization activity probe; 2,000 tested, 67% active; AID 2803; inhibition, % at 5.96 µM; shares compounds with PREPL inh;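 also: 0% = protein with DMSO and 100% = wells lacking protein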
# Starred values were filed as active, the others as inactive; i = inactive; / = not tested or not shown. Rule as the data show it, unless noted: active = inhibition above about 43%; inactive = the rest.
SMILES,GRK2 aptamer HTS,GASC-1 inh,Pemphigus Ab inh,VLA-4 inh,PREPL inh,PREPL confirm
O=C(CC1C(=O)N(c2ccc(Cl)cc2)C(=S)N1CCc1ccncc1)Nc1ccc(F)cc1 (stereo not drawn),8,5,105,19,-4,/
CN(C)c1ccc(C2C=C(c3ccc(Cl)cc3OC(F)F)Nc3ncnn32)cc1 (stereo not drawn),0,25,122,0,56*,49*
CC(C)=C1SC(N2CCN(c3ccc(C)cc3)CC2)=NC1=O,2,-2,104,-12,50*,45*
Cc1ccc(-c2nnc(CN3CCCCC3C)o2)cc1 (stereo not drawn),0,6,103,-1,5,/
Fc1ccccc1COc1ccc(/C=N/n2cnnc2)cc1,1,-14,95,7,38,/
Nc1cc(F)ccc1N1CCCCCC1,0,0,103,-3,43*,26
CC(=O)N1CCN(c2ccc(NCc3ccc4c(c3)OCO4)cc2)CC1,4,37,93,-5,72*,12
COc1ccccc1OCC(O)Cn1c(Br)nc2c1c(=O)[nH]c(=O)n2C (stereo not drawn),2,/,/,2,6,/
CN(CCOc1ccccc1)C(=O)c1cc([N+](=O)[O-])cc([N+](=O)[O-])c1,0,4,101,9,9,/
C#CCOCCOCCOCCNc1nc(N2CCN(C(=O)[C@H](Cc3cc4ccccc4[nH]3)n3cc([C@@H](N)C(C)CC)nn3)CC2)nc(N2CCN(C(=O)[C@H](CCCCN)n3cc([C@@H](N)CC(C)C)nn3)CC2)n1 (stereo partly drawn),0,21,/,-6,46*,50*
CN(C)CCCNc1cc(C(C)(C)C)nc2c(-c3ccc(Cl)cc3)cnn12,0,5,117,44,52*,49*
COc1ccccc1CNC(=O)c1ccc(C)s1,0,2,111,7,-6,/
COc1cc(O)c(C(CC(=O)N2CCN(c3ccccc3)CC2)c2ccc(N(C)C)cc2)c(OC)c1 (stereo not drawn),6,-4,106,13,54*,48*
CN(CC(=O)Nc1ccccc1Cl)C(=O)COC(=O)c1nc(Cl)c(Cl)c(Cl)c1Cl,2,-10,102,-5,16,/
O=C(c1ccc(-c2ccccc2)cc1)c1ccccc1C(=O)N1CCOCC1,4,-1,99,-4,46*,41
CCN(CC)CCn1c(=N)n(CC(O)c2ccco2)c2ccccc21 (stereo not drawn),0,-4,86,-3,37,/
COc1ccc2nc(N3CCCC(C(=O)NCCc4ccc(OC)c(OC)c4)C3)sc2c1 (stereo not drawn),2,-2,115,13,20,/
CCN(CC)c1ccc(-c2nn3c(-c4n[nH]c5c4CCC5)nnc3s2)cc1,0,7,111,12,79*,68*
CCCc1cc(=O)oc2cc(OCC(=O)N3CCOCC3)c(Cl)cc12,0,1,106,8,17,/
COCCNC(=O)/C(C#N)=C/c1c(N2CCN(c3ccc(OC)cc3)CC2)nc2c(C)cccn2c1=O,5,24,106,-2,54*,49*
CCN1CCCC1CNC(=O)C(=O)NCc1ccccc1 (stereo not drawn),0,6,115,11,-3,/
CCN(CC)C(=O)COc1c(-c2ccco2)oc2ccccc2c1=O,2,6,108,7,-3,/
O=C1C(Cl)=C(N2CCN(c3ccccc3[N+](=O)[O-])CC2)C(=O)c2ccccc21,0,-1,82,27,58*,44*
Cc1ccc(/C=C/c2onc(C)c2S(=O)(=O)N2CCC(C(=O)N3CCCCC3)CC2)cc1,0,2,103,7,28,/
C#CCOCCOCCOCCNc1nc(N2CCN(C(=O)CCCCCCCCCCNC(=O)[C@H](CCCCN)n3cc(CCO)nn3)CC2)nc(N2CCN(C(=O)CCCCCCCCCCNC(=O)[C@H](CCCCN)n3cc(CCO)nn3)CC2)n1,0,/,118,-5,58*,47*
SMILES,GRK2 aptamer HTS,GASC-1 inh,Pemphigus Ab inh,VLA-4 inh,PREPL inh,PREPL confirm
NC(=O)C1CCN(C(=O)Cc2ccsc2)CC1,0,-1,120,0,0,/
COCCCn1c(=O)c2ccccc2n(Cc2ccccc2)c1=O,0,5,100*,10,-2,/
O=C(c1cccnc1)N1CCN(Cc2ccc3ccccc3c2)CC1,1,-3,94,7,45*,36
CC(OC(=O)COc1ccccc1[N+](=O)[O-])C(=O)Nc1ccc(N2CCOCC2)cc1 (stereo not drawn),0,-6,96,-4,12,/
CCNC(=O)/C(C#N)=C/c1c(N2CCN(c3ccc(OC)cc3)CC2)nc2c(C)cccn2c1=O,0,-2,94,-16,55*,49*
Oc1cc2ccccc2nc1-c1ccccc1Cl,1,2,102,0,-3,/
C=CCn1c(NS(=O)(=O)c2ccccc2)c(S(=O)(=O)c2ccc(C)cc2)c2nc3ccccc3nc21,6,-2,115,-6,47*,13
COc1ccc(CCNC(=O)c2cc3c(=O)n4ccccc4nc3n(CCCN3CCOCC3)c2=N)cc1,0,-2,100,-103,58*,52*
CCNC(=O)/C(C#N)=C/c1c(N2CCN(c3ccccc3)CC2)nc2c(C)cccn2c1=O,0,-2,115,-3,33,/
COc1ccccc1C(=O)NC1CCCc2ccccc21 (stereo not drawn),0,1,/,7,-2,/
CCOc1ccc(NC(=S)N2CCC(N(C)CCN3CCOCC3)CC2)cc1,0,-3,101,6,3,/
CC(=O)N(Cc1ccccc1)C1CC(=O)N(Cc2ccccc2)C1=O (stereo not drawn),/,/,93,/,/,/
O=C(c1cccnc1)N1CCN(Cc2cccc(F)c2)CC1,0,7,116,10,14,/
Cc1ccc(NC2=CC(=O)C(=O)c3ccccc32)c(C)c1,4,1,103,11,47*,38
CC[C@@]12C(=O)N(c3ccc(C)cc3)C(=O)N1[C@H](c1ccc(OC)cc1)[C@@H]1C(=O)N(C(C)(C)C)C(=O)[C@@H]12,3,-6,101,18,-2,/
CN(C/C=C/c1ccccc1)C1CCCCC1,0,2,101,-3,7,/
Cc1ccc(-c2cc(C(=O)Nc3ccccc3C)c3ccccc3n2)o1,7,0,92,-8,2,/
Cc1cc(O)ccc1N=Cc1c(C(F)(F)F)[nH][nH]c1=O,0,-3,103,-5,70*,13
CCOC(=O)c1c(C)n(CC(O)c2ccccc2)c2ccc(O)cc12 (stereo not drawn),0,6,106,-3,171*,6
N#CCCN(C(=O)COC(=O)CSc1ccc(Cl)cc1)c1ccccc1,0,-8,101,0,50*,39
CCCCCCCCCCC[N+](C)(C)CC/C=C1/c2ccccc2Sc2ccc(Cl)cc21,0,3,108,-50,45*,35
CN(C)CCOc1ccc2ccccc2c1,0,3,100,-4,-5,/
CC(C)CCN(C(=O)c1ccc(N2CCCC2=O)cc1)c1c(N)n(Cc2ccccc2)c(=O)[nH]c1=O,0,4,106,15,4,/

# Source: PubChem BioAssay (several laboratories)
